This note sets out measurements from PubChem BioAssay (NCI).

Test systems include HCT-15 colon; HT29 colon; SNB-75 CNS; SNB-19 CNS; U251 CNS; PC-3 prostate; SK-MEL-5 melanoma; UACC-62 melanoma; LOX IMVI melanoma; SK-MEL-28 melanoma; SK-MEL-2 melanoma; EKVX NSCLC; SN12C renal; UO-31 renal; TK-10 renal; ACHN renal; CAKI-1 renal; A498 renal; CCRF-CEM leukemia; MOLT-4 leukemia.
Holding throughout (assay): NCI-60 one-dose screen, 48 h (100 = growth as untreated, 0 = no growth, -100 = all killed)
Holding throughout (settings): 10 µM unless noted

This is part of a sample that, as a whole, favours compounds with a hit. Of some 83,000 tested, about 20% had one in any assay.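 Step 1: grow cells in 96-well plates. Step 2: add test compound at a single concentration. Step 3: incubate 48 h. Step 4: record percent growth.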 Unmarked numbers belong to inactive results. The source made the active and inactive calls. The calls were made as follows: active = growth percent below 10; inactive = the rest.

With `C=CCc1c2c(c(OC)c3ccoc13)C(=O)/C(=C/c1ccccc1OC)O2`, the growth is 45.2% with HCT-15 colon; 44.6% in the assay with HT29 colon; 35.8% in the assay on SNB-75 CNS; 73% in the assay with SNB-19 CNS; 46.2% in the assay on U251 CNS; 55.2% in the assay with PC-3 prostate. The growth in the assay with SK-MEL-5 melanoma is 98%; in the assay on UACC-62 melanoma, 46.4%; with LOX IMVI melanoma, 38.3%; in the assay on SK-MEL-28 melanoma, 81.1%; in the assay on SK-MEL-2 melanoma, 58.4%; in the assay on EKVX NSCLC it was 60.6%. Moreover, the growth in the assay on SN12C renal was 62.1%; with UO-31 renal it was 65.7%; in the assay with TK-10 renal, 52.9%; in the assay with ACHN renal, 59.3%; in the assay with CAKI-1 renal, 38.4%; with A498 renal, 46.2%. Further, the figures for the growth in the assay with CCRF-CEM leukemia and with MOLT-4 leukemia were 37.5% and 45.8%, respectively.
`C=C1C(=O)O[C@H]2[C@H]1CC/C(COC(=O)N[C@H]1C[C@H](O[C@H]3C[C@](O)(C(=O)CO)Cc4c(O)c5c(c(O)c43)C(=O)c3c(OC)cccc3C5=O)O[C@@H](C)[C@H]1O)=C\CC[C@@]1(C)O[C@@H]21`: the growth was 99.2% with HCT-15 colon; 25.2% with HT29 colon; 56.4% in the assay with SNB-75 CNS; 68.4% in the assay on SNB-19 CNS; 45.3% in the assay on U251 CNS; 78% with PC-3 prostate. Besides, the growth was 68.3% with SK-MEL-5 melanoma; 34.6% in the assay on UACC-62 melanoma; 0.614% (active) in the assay with LOX IMVI melanoma; 9.44% (active) with SK-MEL-28 melanoma; 85.5% in the assay on SK-MEL-2 melanoma; 103% in the assay on EKVX NSCLC. Moreover, the growth was 34.9% in the assay on SN12C renal; 83.1% in the assay on UO-31 renal; 64.9% in the assay with TK-10 renal; 88.9% in the assay on ACHN renal; 61.7% in the assay on CAKI-1 renal; 70.5% in the assay with A498 renal. The growth in the assay on CCRF-CEM leukemia is -18.2% (active); in the assay on MOLT-4 leukemia, -5.6% (active).
For `CO[C@H]1/C=C(/C)CCC[C@H](C)[C@H](O)[C@@H](C)C(=O)C(C)(C)[C@@H](O)CC(=O)O[C@@H]1/C(C)=C/c1csc(C)n1`, the growth was 16.3% with HCT-15 colon; -4.27% (active) in the assay with HT29 colon; -32.1% (active) in the assay with SNB-75 CNS; 31.2% in the assay on SNB-19 CNS; 15.4% with U251 CNS; 26.6% in the assay on PC-3 prostate. Moreover, the growth in the assay on SK-MEL-5 melanoma is 20.6%; in the assay with UACC-62 melanoma, 36.8%; with LOX IMVI melanoma, 14.3%; with SK-MEL-28 melanoma, 39.6%; in the assay with SK-MEL-2 melanoma, -5.73% (active); in the assay with EKVX NSCLC, 34%. Also, the growth with SN12C renal is 38.9%; with UO-31 renal, 21.8%; with TK-10 renal, 18.8%; in the assay with ACHN renal it was 50%; with CAKI-1 renal it was 10.8%; with A498 renal it was 2.04% (active). For the same compound, the results for the growth with CCRF-CEM leukemia and in the assay on MOLT-4 leukemia were 25.7% and 14.6%, respectively.
Turning to `Oc1c(Cl)cc(Cl)cc1/C=N/Nc1nnc(N/N=C/c2cc(Cl)cc(Cl)c2O)c2ccccc12`, the growth in the assay on HCT-15 colon is 20.6%; in the assay with HT29 colon, 23.7%; in the assay on SNB-75 CNS, 13%; with SNB-19 CNS, 12.8%; in the assay on U251 CNS, 21%; with PC-3 prostate it was 16.3%. Besides, the growth is -46.8% (active) in the assay with SK-MEL-5 melanoma; 13.2% in the assay with UACC-62 melanoma; -52.3% (active) in the assay with LOX IMVI melanoma; 22.9% in the assay with SK-MEL-28 melanoma; 51.2% in the assay on SK-MEL-2 melanoma; 10.2% in the assay with EKVX NSCLC. Besides, the growth in the assay with SN12C renal was 20%; with UO-31 renal, 0.684% (active); in the assay on TK-10 renal, 37.8%; in the assay on ACHN renal, 7.55% (active); in the assay with CAKI-1 renal it was -34.7% (active); in the assay on A498 renal, -2.98% (active). For the same compound, the results for the growth with CCRF-CEM leukemia and in the assay with MOLT-4 leukemia were 14% and 5.23% (active), respectively.
With `Cc1ccc(NC(=S)NNC(=S)NNc2ccccc2)cc1C`, the growth in the assay with HCT-15 colon is 103%; in the assay on HT29 colon it was 104%; in the assay with SNB-75 CNS, 107%; with SNB-19 CNS, 106%; in the assay with U251 CNS, 96.8%; with PC-3 prostate it was 55.7%. Besides, the growth in the assay on SK-MEL-5 melanoma is 95.7%; with UACC-62 melanoma, 104%; with LOX IMVI melanoma it was 106%; in the assay on SK-MEL-28 melanoma, 115%; in the assay on SK-MEL-2 melanoma it was 91.2%; in the assay on EKVX NSCLC, 108%. For the same compound, the growth in the assay with SN12C renal was 101%; with UO-31 renal, 77.2%; in the assay with TK-10 renal it was 104%; in the assay on ACHN renal it was 99.1%; in the assay on CAKI-1 renal, 95%; in the assay on A498 renal, 93.7%. For the same compound, the growth in the assay with CCRF-CEM leukemia was 44.4%; in the assay on MOLT-4 leukemia, 45%.
`C[C@]12C=CC(=O)C=C1CCC1C2[C@@H](O)C[C@@]2(C)C1CC[C@]2(O)C(=O)COC(=O)CCC(=O)O` (stereo not given in full): the growth with HCT-15 colon is 105%; in the assay on HT29 colon, 105%; in the assay on SNB-75 CNS it was 120%; with SNB-19 CNS it was 104%; in the assay with U251 CNS, 103%; with PC-3 prostate, 93.4%. In addition, the growth is 113% in the assay with SK-MEL-5 melanoma; 104% in the assay with UACC-62 melanoma; 102% in the assay on LOX IMVI melanoma; 107% with SK-MEL-28 melanoma; 117% in the assay on SK-MEL-2 melanoma; 74.2% with EKVX NSCLC. Moreover, the growth was 74.2% in the assay with SN12C renal; 92.2% with UO-31 renal; 116% in the assay on TK-10 renal; 102% in the assay with ACHN renal; 82.5% in the assay on CAKI-1 renal; 89.2% in the assay on A498 renal. Further, the growth in the assay with CCRF-CEM leukemia is 60.9%; with MOLT-4 leukemia, 100%.
For `Nc1ncnc2c1N=C(c1ccc3c(c1)OCO3)CC(c1cccc(Nc3ccnc4cc(Cl)ccc34)c1)N2` (stereo not given), the growth in the assay with HCT-15 colon is 36.4%; in the assay with HT29 colon it was 27.8%; with SNB-75 CNS it was 74.6%; with SNB-19 CNS, 58.2%; in the assay on U251 CNS it was 26.5%; in the assay with PC-3 prostate it was 54.2%. For the same compound, the growth was 53.4% in the assay on SK-MEL-5 melanoma; 57% in the assay on UACC-62 melanoma; 27.2% in the assay with LOX IMVI melanoma; 91.3% in the assay on SK-MEL-28 melanoma; 68.7% in the assay on SK-MEL-2 melanoma; 62.2% in the assay with EKVX NSCLC. Also, the growth in the assay on SN12C renal was 50.7%; in the assay with UO-31 renal it was 44%; in the assay on TK-10 renal, 65.7%; with ACHN renal, 67.5%; in the assay with CAKI-1 renal, 53.4%; in the assay with A498 renal it was 61.5%. Further, the growth in the assay on CCRF-CEM leukemia is 21.5%; with MOLT-4 leukemia it was 52.7%.
For `CCOC(=O)c1c(NC(=O)c2ccc(C(C)C)cc2)sc2c(CN(C)C)c(O)ccc12`, the growth in the assay on HCT-15 colon is -49.2% (active); in the assay with HT29 colon it was 27%; with SNB-75 CNS it was 98.5%; in the assay on SNB-19 CNS, 57.8%; in the assay with U251 CNS it was 6.18% (active); in the assay with PC-3 prostate it was 96.1%. In addition, the growth in the assay on SK-MEL-5 melanoma was 80.7%; in the assay with UACC-62 melanoma, 53.8%; in the assay on LOX IMVI melanoma, -83.3% (active); in the assay on SK-MEL-28 melanoma, -14.9% (active); in the assay with SK-MEL-2 melanoma it was 88.3%; in the assay with EKVX NSCLC, 97.1%. Moreover, the growth in the assay on SN12C renal is 82%; with UO-31 renal it was 70.5%; in the assay on TK-10 renal, 107%; with ACHN renal, 37.8%; in the assay on CAKI-1 renal, 75.7%; in the assay with A498 renal it was 41.5%. For the same compound, the growth in the assay with CCRF-CEM leukemia was 8.75% (active); with MOLT-4 leukemia it was -21% (active).
